# Assay results as given in PubChem BioAssay AID1159580 (chemical genetic matrix, 2015).
# The campaign covered roughly 5,500 compounds. About 2,000 (36%) were called active. Another 18% or so got no clear call; they are omitted. The list shows a part of the results. Values without a mark were called inactive. Cut-off read from the data, not from the text of the source: active = normalized growth mostly below about 0.91 (no sharp cut-off); inconclusive = no clear call, values can overlap the other calls; inactive = mostly above about 0.92.
# Experiment: chemical genetic growth profiling, strain panel (AID 1159580);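 note: tested at 20 µM; growth read once vehicle control cultures reached saturation at 30 °C; 1 = growth at the plate median or of vehicle wells; lower values mean less growth of the strain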
# Conditions: growth OD
smiles,measurement,setting,value
COc1ccc(-c2cc(=O)c3c(OC(C)=O)cc(OC(C)=O)cc3o2)cc1,normalized growth,"S. cerevisiae deletion strains, locus YJR066W, strain TOR1, active compounds read low",0.922
same,normalized growth,"S. cerevisiae deletion strains, locus YJR075W, strain HOC1, active compounds read low",0.946
same,normalized growth,"S. cerevisiae deletion strains, locus YKL009W, strain mrt4, active compounds read low",0.994
same,normalized growth,"S. cerevisiae deletion strains, locus YKL068W, active compounds read low",0.972
same,normalized growth,"S. cerevisiae deletion strains, locus YKL085W, strain MDH1 (second series), active compounds read low",0.968
same,normalized growth,"S. cerevisiae deletion strains, locus YKL085W, strain MDH1, active compounds read low",0.968
same,normalized growth,"S. cerevisiae deletion strains, locus YKL160W, strain elf1, active compounds read low",0.974
same,normalized growth,"S. cerevisiae deletion strains, locus YKL190W, strain CNB1, active compounds read low",0.967
same,normalized growth,"S. cerevisiae deletion strains, locus YKR001C, strain vps1, active compounds read low",0.941
same,normalized growth,"S. cerevisiae deletion strains, locus YKR026C, strain gcn3, active compounds read low",0.985
same,normalized growth,"S. cerevisiae deletion strains, locus YKR091W, strain srl3, active compounds read low",0.999
same,normalized growth,"S. cerevisiae deletion strains, locus YLL001W, strain dnm1, active compounds read low",0.937
same,normalized growth,"S. cerevisiae deletion strains, locus YLL026W, active compounds read low",0.985
same,normalized growth,"S. cerevisiae deletion strains, locus YLL041C, strain sdh2, active compounds read low",0.992
same,normalized growth,"S. cerevisiae deletion strains, locus YLR027C, strain aat2, active compounds read low",0.984
same,normalized growth,"S. cerevisiae deletion strains, locus YLR039C, strain RIC1, active compounds read low",0.824
same,normalized growth,"S. cerevisiae deletion strains, locus YLR058C, strain SHM2, active compounds read low",0.957
same,normalized growth,"S. cerevisiae deletion strains, locus YLR102C, strain apc9, active compounds read low",0.959
same,normalized growth,"S. cerevisiae deletion strains, locus YLR113W, strain HOG1, active compounds read low",0.805 (active)
same,normalized growth,"S. cerevisiae deletion strains, locus YLR221C, strain rsa3, active compounds read low",0.973
same,normalized growth,"S. cerevisiae deletion strains, locus YLR258W, strain gsy2, active compounds read low",0.971
same,normalized growth,"S. cerevisiae deletion strains, locus YLR262C, strain YPT6 (second series), active compounds read low",0.914
same,normalized growth,"S. cerevisiae deletion strains, locus YLR262C, strain YPT6, active compounds read low",0.807
same,normalized growth,"S. cerevisiae deletion strains, locus YLR268W, strain sec22, active compounds read low",0.964
same,normalized growth,"S. cerevisiae deletion strains, locus YLR320W, strain mms22, active compounds read low",0.965
same,normalized growth,"S. cerevisiae deletion strains, locus YLR330W, strain CHS5, active compounds read low",0.929
same,normalized growth,"S. cerevisiae deletion strains, locus YLR342W, strain FKS1 (second series), active compounds read low",1.01
same,normalized growth,"S. cerevisiae deletion strains, locus YLR342W, strain FKS1, active compounds read low",1
same,normalized growth,"S. cerevisiae deletion strains, locus YLR357W, strain rsc2, active compounds read low",0.894
same,normalized growth,"S. cerevisiae deletion strains, locus YLR370C, strain arc18, active compounds read low",0.992
same,normalized growth,"S. cerevisiae deletion strains, locus YLR371W, strain rom2, active compounds read low",0.952
same,normalized growth,"S. cerevisiae deletion strains, locus YLR384C, strain iki3, active compounds read low",0.981
same,normalized growth,"S. cerevisiae deletion strains, locus YLR418C, strain cdc73, active compounds read low",0.685 (active)
same,normalized growth,"S. cerevisiae deletion strains, locus YML016C, strain PPZ1, active compounds read low",0.924
same,normalized growth,"S. cerevisiae deletion strains, locus YML032C, strain rad52, active compounds read low",0.964
same,normalized growth,"S. cerevisiae deletion strains, locus YML120C, strain ndi1, active compounds read low",0.973
same,normalized growth,"S. cerevisiae deletion strains, locus YML124C, strain tub3, active compounds read low",0.958
same,normalized growth,"S. cerevisiae deletion strains, locus YMR058W, strain fet3, active compounds read low",0.983
same,normalized growth,"S. cerevisiae deletion strains, locus YMR078C, strain ctf18, active compounds read low",0.963
same,normalized growth,"S. cerevisiae deletion strains, locus YMR125W, strain sto1, active compounds read low",0.965
same,normalized growth,"S. cerevisiae deletion strains, locus YMR129W, active compounds read low",0.981
same,normalized growth,"S. cerevisiae deletion strains, locus YMR205C, strain PFK2, active compounds read low",0.976
same,normalized growth,"S. cerevisiae deletion strains, locus YMR223W, strain ubp8, active compounds read low",0.946
same,normalized growth,"S. cerevisiae deletion strains, locus YMR231W, strain pep5, active compounds read low",0.994
same,normalized growth,"S. cerevisiae deletion strains, locus YMR307W, strain GAS1, active compounds read low",0.913
same,normalized growth,"S. cerevisiae deletion strains, locus YNL067W, strain RPL9B, active compounds read low",0.945
same,normalized growth,"S. cerevisiae deletion strains, locus YNL071W, strain lat1, active compounds read low",0.893 (active)
same,normalized growth,"S. cerevisiae deletion strains, locus YNL183C, strain NPR1, active compounds read low",0.84
same,normalized growth,"S. cerevisiae deletion strains, locus YNL209W, strain ssb2, active compounds read low",0.996
same,normalized growth,"S. cerevisiae deletion strains, locus YNL233W, strain BNI4, active compounds read low",0.89
same,normalized growth,"S. cerevisiae deletion strains, locus YNL248C, strain rpa49, active compounds read low",0.955
same,normalized growth,"S. cerevisiae deletion strains, locus YNL250W, strain rad50, active compounds read low",0.958
same,normalized growth,"S. cerevisiae deletion strains, locus YNL271C, strain bni1, active compounds read low",0.986
same,normalized growth,"S. cerevisiae deletion strains, locus YNL298W, strain CLA4, active compounds read low",0.968
same,normalized growth,"S. cerevisiae deletion strains, locus YNL307C, strain MCK1, active compounds read low",0.878 (active)
same,normalized growth,"S. cerevisiae deletion strains, locus YNL322C, strain KRE1 (second series), active compounds read low",0.952
same,normalized growth,"S. cerevisiae deletion strains, locus YNR049C, strain mso1, active compounds read low",0.992
same,normalized growth,"S. cerevisiae deletion strains, locus YNR052C, strain pop2, active compounds read low",0.949
same,normalized growth,"S. cerevisiae deletion strains, locus YOL006C, strain TOP1, active compounds read low",0.97
same,normalized growth,"S. cerevisiae deletion strains, locus YOL012C, strain htz1",0.936
same,normalized growth,"S. cerevisiae deletion strains, locus YOL147C, strain pex11, active compounds read low",0.945
same,normalized growth,"S. cerevisiae deletion strains, locus YOR001W, strain rrp6, active compounds read low",0.967
same,normalized growth,"S. cerevisiae deletion strains, locus YOR061W, strain CKA2, active compounds read low",1
same,normalized growth,"S. cerevisiae deletion strains, locus YOR069W, strain VPS5, active compounds read low",0.959
same,normalized growth,"S. cerevisiae deletion strains, locus YOR070C, strain gyp1, active compounds read low",0.999
same,normalized growth,"S. cerevisiae deletion strains, locus YOR080W, strain dia2, active compounds read low",0.989
same,normalized growth,"S. cerevisiae deletion strains, locus YOR083W, strain WHI5, active compounds read low",0.984
same,normalized growth,"S. cerevisiae deletion strains, locus YOR106W, strain vam3, active compounds read low",0.988
same,normalized growth,"S. cerevisiae deletion strains, locus YOR136W, strain idh2, active compounds read low",0.978
same,normalized growth,"S. cerevisiae deletion strains, locus YOR144C, strain elg1, active compounds read low",0.961
same,normalized growth,"S. cerevisiae deletion strains, locus YOR184W, strain ser1, active compounds read low",0.982
same,normalized growth,"S. cerevisiae deletion strains, locus YOR231W, strain MKK1, active compounds read low",0.876
same,normalized growth,"S. cerevisiae deletion strains, locus YOR265W, strain rbl2, active compounds read low",0.99
same,normalized growth,"S. cerevisiae deletion strains, locus YOR270C, strain vph1, active compounds read low",0.889
same,normalized growth,"S. cerevisiae deletion strains, locus YOR290C, strain snf2, active compounds read low",0.949
same,normalized growth,"S. cerevisiae deletion strains, locus YOR316C, strain cot1, active compounds read low",0.942
same,normalized growth,"S. cerevisiae deletion strains, locus YPL051W, strain arl3, active compounds read low",0.954
same,normalized growth,"S. cerevisiae deletion strains, locus YPL055C, strain LGE1, active compounds read low",0.906
same,normalized growth,"S. cerevisiae deletion strains, locus YPL078C, strain atp4, active compounds read low",0.967
same,normalized growth,"S. cerevisiae deletion strains, locus YPL106C, strain sse1, active compounds read low",0.922
same,normalized growth,"S. cerevisiae deletion strains, locus YPL240C, strain hsp82, active compounds read low",0.987
same,normalized growth,"S. cerevisiae deletion strains, locus YPL241C, strain CIN2, active compounds read low",0.973
same,normalized growth,"S. cerevisiae deletion strains, locus YPL256C, strain CLN2, active compounds read low",0.756 (active)
same,normalized growth,"S. cerevisiae deletion strains, locus YPR119W, strain clb2, active compounds read low",0.958
same,normalized growth,"S. cerevisiae deletion strains, locus YPR141C, strain kar3, active compounds read low",0.953
same,normalized growth,"S. cerevisiae deletion strains, locus YPR163C, strain tif3, active compounds read low",0.981
same,normalized growth,"S. cerevisiae deletion strains, locus YPR167C, strain met16, active compounds read low",0.946
same,normalized growth,"S. cerevisiae deletion strains, strain wtn01, active compounds read low",0.987
same,normalized growth,"S. cerevisiae strains, strain wild type, active compounds read low",0.971
